Data taken from the supplement of paper PMC3334620.
Over roughly 33,000 sequences, “E-score (-0.5 to 0.5)” has its median near -8e-05; the highest 2% begin near 0.23. This is one part of a sample in which the highest values are shown more often than they occur.

What follows are sequences tested against T1, Nrg2 (UniProt P38082) (assay: PBM E-score (8-mer binding enrichment) (E-score (-0.5 to 0.5)); higher = stronger / more preferred TF binding). Conditions: protein concentration: 100 nM; construct: GST-full length.
T1 sequence: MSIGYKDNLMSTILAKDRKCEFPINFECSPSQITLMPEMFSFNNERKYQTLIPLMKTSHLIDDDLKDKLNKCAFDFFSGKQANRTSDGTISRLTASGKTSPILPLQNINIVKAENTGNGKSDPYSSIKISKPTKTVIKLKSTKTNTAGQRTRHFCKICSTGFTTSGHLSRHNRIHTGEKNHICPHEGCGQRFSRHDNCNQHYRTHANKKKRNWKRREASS
Method: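 Universal 'all 10-mer' protein binding microarrays (Agilent AMADID 015681) probed with GST-tagged S. cerevisiae TFs (full-length or DBD) made by in vitro transcription/translation (PURExpress), about 100-200 nM. Bound TF was detected with fluorescent anti-GST. Each ungapped 8-mer (which stands for itself and its reverse complement) is scored by the PBM enrichment score (E-score), a modified Wilcoxon-Mann-Whitney statistic from -0.5 to +0.5, computed with the Universal PBM Analysis Suite. Scale: above 0.35 generally sequence-specific binding.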

Sequence	PBM E-score
AACTAAGT	0.168
AACGTCAC	-0.00893
AAGCGCTT	0.303
ATTCGACC	-0.0786
AGAGATTA	0.0613
CCAAAAAA	0.18
CGCGAAAG	0.122
ATAAATAT	0.245
AGCAGCCA	0.0226
GATATATA	0.247
TACATACA	0.199
AACCTGGC	-0.18
TACACGAA	0.18
AGCGCGAC	0.12
ACAACGGT	-0.0246
AGTGCAAA	0.258
ATAAATTG	0.272
AGAATGCT	0.108
ATCAACCA	0.0788
GGCCCTTA	0.185
CCGAACAA	0.0547
GCCTGACC	-0.0177
CATCCACA	0.0702
AGGGGATC	0.0237
ATACCTTC	-0.0248

Sequence	PBM E-score
ATATCTCC	0.251
CATTCGCA	-0.0034
GAACTGCA	0.0913
GAAATGAA	0.29
GAATCAGA	0.23
AGCATGCA	0.00231
CCACCACG	0.00854
GCCGACAC	-0.0613
TAGTATGA	0.26
ATTAGTAA	0.245
AAAATCTT	-0.0461
CGGGTCCA	0.0193
ATGGTGTA	-0.0203
AACCCGCA	0.0835
ATCGCGAA	0.268
CAGGGGCG	0.252
ATGCATCG	0.0353
ATTAATGA	0.235
CGGGACCC	-0.0126
CGCAAGAA	0.299
CGCGACGA	0.176
CGAGTGCA	0.0846
AATGGCAC	-0.0263
ATTTACTG	0.107
CAATATTC	0.0479

Sequence	PBM E-score
GAGTCTCC	-0.178
ATTATTTA	0.173
ACCCTGTC	0.201
ATCTCGCA	0.0354
ATTGCGTA	0.145
AACCCTGT	0.244
CATAAGAA	0.254
ATCAAAAT	-0.0176
GGCTGCCA	-0.173
CGCATTGC	0.148
CGCGCGCG	0.302
AAGGGACC	0.424
CATACCTA	-0.0293
AGAGCGAG	-0.0653
CTTTCCAA	-0.0143
AATACTAT	0.0268
GGCGGGAA	-0.11
CGGCGAAC	-0.0868
CTCGATAA	0.041
AATCGAAC	0.169
CCGCGGGC	0.0924
AATAGGAC	0.0448
GCCGCGCC	-0.0901
AGGACCCG	0.0935
CTGTCGAC	-0.0435

Sequence	PBM E-score
ACAAAACA	0.119
GGTCTACA	-0.0592
AGCCCTAG	-0.16
ACGCGCAG	0.025
ATTAAAAG	0.103
ATTCGGTA	0.074
AATCGCGC	0.23
CAGGGTAC	0.235
AAACCGCA	-0.0776
CAAAACCC	0.222
GGGGTCAC	-0.0806
AGATTCCG	0.101
AAGCAACG	0.161
ATAATCAA	0.0599
AGGGGACC	0.225
ATTTATCC	0.247
TGCAACAA	0.00649
TGAATACA	0.0782
CGAACTGC	-0.0594
CCTAAGGC	-0.191
AGTTCTAG	-0.0512
ATCTTGCA	0.256
ATCTCCAC	-0.0729
CCGCTGCG	-0.14
CATTAGAA	0.0605

Sequence	PBM E-score
AAACCCAA	0.0986
CGCGCGCA	0.296
TACACCTA	0.0327
ATACCCTA	0.119
GTTGATAA	0.232
AAATCCAG	0.196
AGAACCGC	0.0943
AATTTCAA	-0.0693
GCTCGAGC	0.24
AGTATACG	0.0367
TAAGGACA	-0.0222
GGCGCGAC	0.149
GAAAAATC	0.099
ATCGTGCC	-0.145
ACGCTAGG	-0.266
CATGTAGG	0.092
CTGACTGA	-0.0542
CGTTGCAA	0.0314
ATATCCGG	0.0451
AATGCAAC	0.127
AAAGAGGC	-0.228
ATATGGAG	0.147
ACCAATAT	0.213
CCATGAGC	-0.047
TATACTGA	0.261

Sequence	PBM E-score
GAGGGACA	0.0412
TCGAACGA	0.0281
CTTATGGC	-0.0261
CCGCCCCC	-0.406
CTCAACCC	0.00526
GACAACCA	0.122
AGCGACCA	-0.0183
CTCTGGTA	-0.0435
ATTAACAA	0.179
GTCACGCA	0.0867
CATACTAA	0.114
CTCATCAG	0.247
CACCGCAA	0.233
ATACATGC	-0.0508
ACCCCTCA	0.0629
GTGCTGTA	-0.0149
ACCCTCCC	0.255
CCGCGATA	0.117
CCTGACCA	0.142
TCGCACGA	-0.00406
AATGAACC	0.00986
CCAGGGAC	0.366
AAATTCGG	0.205
GAGACGAA	-0.0342
ATCATAGA	0.238

Sequence	PBM E-score
GCTTGCTA	-0.0547
AGTCCCTG	0.294
TATCCGAA	-0.0137
CAAATGAC	0.0271
ACCCTGGG	0.328
CTTATAAA	0.131
CTTATTAA	0.196
ACCAGAAG	-0.134
ATATATTG	-0.0404
AGTGCACG	0.0226
CTTAACGA	0.123
GTCCTGGA	-0.261
AATGGCAG	0.0917
CAAATATG	-0.0116
AAATTGGT	0.268
CTATACAA	-0.0419
CTGTTCGC	0.0452
CCCTGACA	0.288
AATCGCGA	0.185
ACCTTCTA	-0.0686
AGCGTCGG	-0.0319
CACCCGAC	-0.0642
AACTCAAG	-0.0395
CGCGCTTA	0.254
AACAAATA	0.247

Sequence	PBM E-score
CGATATTC	0.153
CTGCACGA	0.0401
CTGGCCGA	-0.163
GTTATTAA	0.182
AATGCAAT	-0.287
AGCAATAC	0.12
ACCTATAT	0.236
GGATTCGA	-0.0125
TAATAACA	0.00017
GCTTCTCA	0.00982
ACAGGGTG	0.0367
TCAACACA	0.235
CAATTATA	0.0143
AGTAGGAA	-0.0957
CTGCGATC	0.0398
ATCGATTA	0.0753
CTCCCAAC	-0.0556
CCCACCCC	0.177
GGACCCCC	-0.144
AATCTTAA	0.0405
CAGTGAAC	0.248
CGTTTTTC	-0.117
ATACTGAC	0.146
CACCTGGG	-0.0933
CCATAGGG	0.00266

Sequence	PBM E-score
AAAATGAC	0.0768
ATTCATAC	0.238
TACGGATA	0.0194
AATCGTGT	0.164
AATACTAG	0.241
CGAGCTCA	0.108
CGGCTTGC	0.237
AGTAGTTA	0.0579
AGTATATC	0.107
ATTCCACA	0.243
GGGAGGAC	0.0465
GTCCAGTA	-0.0597
ACTTTCGC	-0.0735
CACCGCGC	-0.0311
CCCGCGGA	0.204
CGAGCTGA	0.243
CTCTCTTA	-0.0805
AACCCGTA	-0.0217
ATCAATAC	0.136
AGGCAAGG	-0.259
ATTAAAAA	0.246
CCCTGCGC	0.1
AGCTTTAG	-0.105
ATATATGC	0.18
GGGGCCCA	0.117

Sequence	PBM E-score
CGCAAAAA	0.141
GATACACC	0.0324
TACAAACA	0.243
GATCGCGA	0.168
GATACCCC	0.0656
ACTGCTCC	0.0162
CGTCGCGA	0.143
AGTCGACC	-0.0853
ACCCCCTA	-0.391
CGAAATCA	0.244
ACTAAATG	-0.0439
CGCGCACC	0.14
CGACACCA	-0.124
CGGGTCTA	-0.0249
AACTTATG	-0.0218
CGGACCTA	0.0604
AGTCCCTC	-0.0587
ACCGCGCG	0.301
CTTGCAAG	0.181
AAATCGCC	0.00869
AATTGTGA	0.116
GTACTACA	0.191
ATCGTGCA	0.0864
AACGCGCT	0.123
GATTATAC	0.235

Sequence	PBM E-score
GACCCTAC	0.184
CCCGCAAG	-0.15
GAAAGAAA	0.281
AATACAAG	0.296
CTGGACCC	0.275
CAATCCAC	-0.0677
GGATAACC	-0.141
TAGGACAA	0.049
CGCATGCC	0.145
AGCCGACT	-0.111
ATAGTAGA	0.102
GCAAGATA	0.229
TAATATTA	0.322
CGGAACCG	-0.162
ATACTAAA	0.234
AAAGGTCC	0.0985
GCAACAAA	0.176
ATAACCCA	-0.0462
TGCAGAAA	0.104
GCAATAGC	0.133
AGGAAAAC	0.151
GTCTACTA	0.0788
AGTATGAT	0.223
GTAAGACA	-0.0374
CGGGCTAG	-0.0659

Sequence	PBM E-score
GAACTGTC	0.0447
ATATGGCA	0.00508
TATCGCGA	0.252
GTTATAAA	0.0259
CCAACTAC	0.0973
CGACAGCC	0.026
GAGGCAAC	-0.192
AGTTTGAC	-0.104
CGCGCGAG	0.245
CGCGCTAA	0.259
AAATCCAT	0.266
GGATAAAC	0.133
AACGATTC	0.0537
CAATTATC	0.289
AACCTCAG	0.072
CGTTCTCA	-0.0327
ACCCTTCT	-0.104
ACAGGGAA	0.0579
AGGGTTTG	0.172
CTTAACAC	0.0347
ACATAATC	0.193
CAAGTTTC	-0.00709
ATCCAGGG	0.349
AAAAGGCC	-0.197
AGCCCATC	-0.0428

Sequence	PBM E-score
CTTCGCGA	0.0778
GACAAGGA	0.0442
ATAAACCA	-0.0416
AATGCAAG	0.0402
CGCAATAA	0.211
GCGGTCCA	-0.159
GTAAATTA	-0.132
CGTGAATA	0.17
AAGACAAC	0.235
TAAACTAA	0.186
AATCGGAG	0.105
AAGGGCCT	0.0464
AACGCAGA	-0.0108
ACCGAACC	-0.254
ATACTGAT	0.225
AATATAGC	0.0275
CCCTGTAA	0.294
AAACAAAC	-0.0324
GAGCAAGA	-0.00443
TAGTATCA	0.283
ATGTCGAA	0.147
CTTATTCA	-0.00255
CCGCAGAG	-0.193
AACAGGGC	0.283
TAGAGCGA	-0.079

Sequence	PBM E-score
GATTATAA	0.207
CCGCCAGA	-0.0239
AAAGGGTG	0.00635
CGCACGAG	-0.0371
AGCCTGTG	-0.118
ATACAAAC	0.258
CAAGGGAA	0.0785
ATAGTAAC	0.074
AATTGCAA	0.0259
AATGGCCG	-0.134
CCACCAGA	0.0154
CGCGGGCA	0.281
GAAGGACA	-0.00553
GCTGAAAC	-0.139
CGCGCGGC	0.296
GGATTATA	0.24
ATAAGAAA	0.101
AAAAGCGG	-0.12
GCTTCGTA	-0.102
CAGCAATC	0.0368
